We go through seven sequences from publication PMC7862700, “An all-to-all approach to the identification of sequence-specific readers for epigenetic DNA modifications on cytosine”.

Common to all, as to test: DAPPL (digital affinity profiling via proximity ligation, sequencing); 10 mM Tris-HCl pH 7.5, 50 mM NaCl, 1 mM DTT, 4% glycerol, room temperature, 30 min; GST-TFs on glutathione beads, 16-mer random dsDNA library, 0.1% formaldehyde crosslink after washing; high values mean tight binding
Common to all, as to details: protein: recombinant; tags: N-terminal GST; dsDNA, one strand shown

For experiment [1], the target named is T1, FLI1 (Homo sapiens, UniProt Q01543 1-452).
T1 sequence: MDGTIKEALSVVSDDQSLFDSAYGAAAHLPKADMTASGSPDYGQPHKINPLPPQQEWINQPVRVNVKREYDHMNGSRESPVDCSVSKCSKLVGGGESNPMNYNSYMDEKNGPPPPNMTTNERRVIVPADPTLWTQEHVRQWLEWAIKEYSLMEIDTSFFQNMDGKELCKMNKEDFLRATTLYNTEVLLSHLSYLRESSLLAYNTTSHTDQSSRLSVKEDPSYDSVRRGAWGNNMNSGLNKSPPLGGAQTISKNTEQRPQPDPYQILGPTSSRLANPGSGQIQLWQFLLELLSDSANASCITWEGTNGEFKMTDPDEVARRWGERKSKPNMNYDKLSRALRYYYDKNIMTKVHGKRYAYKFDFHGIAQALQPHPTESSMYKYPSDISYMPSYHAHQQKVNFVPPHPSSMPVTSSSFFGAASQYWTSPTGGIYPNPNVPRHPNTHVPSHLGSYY
Put shortly: (§1)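 Human transcription factors fused to GST were expressed in yeast, captured on glutathione beads, given DNA barcodes and pooled with a GST-only negative control. Pools were incubated with 200 nmole of a 16-mer random double-stranded DNA library in Tris/NaCl/DTT/glycerol buffer at room temperature for 30 min. They were then washed, crosslinked with 0.1% formaldehyde, proximity-ligated (BsaI/T4 ligase, 1 h, 37 °C), PCR-amplified and sequenced on an Illumina NextSeq500. Binding signal is each 6-mer's read frequency for a factor divided by its frequency for the GST control.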

The target of experiment [2] is T2, ELK1 (Homo sapiens, UniProt P19419 1-428).
T2 sequence: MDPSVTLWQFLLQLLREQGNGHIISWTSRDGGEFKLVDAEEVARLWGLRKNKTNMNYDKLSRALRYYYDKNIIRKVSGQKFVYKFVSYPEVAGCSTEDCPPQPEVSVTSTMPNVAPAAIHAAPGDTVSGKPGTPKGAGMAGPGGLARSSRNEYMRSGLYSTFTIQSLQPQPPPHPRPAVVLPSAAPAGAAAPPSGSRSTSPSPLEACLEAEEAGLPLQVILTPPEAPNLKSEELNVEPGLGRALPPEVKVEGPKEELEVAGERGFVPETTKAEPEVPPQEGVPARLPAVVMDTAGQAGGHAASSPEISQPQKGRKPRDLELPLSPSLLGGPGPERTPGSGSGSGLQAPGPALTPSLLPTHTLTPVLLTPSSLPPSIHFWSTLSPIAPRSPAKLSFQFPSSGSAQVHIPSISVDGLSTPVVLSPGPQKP
Put shortly:
as §1

Experiment [3] has as its target T3, GABPA (Homo sapiens, UniProt Q06546 1-454).
T3 sequence: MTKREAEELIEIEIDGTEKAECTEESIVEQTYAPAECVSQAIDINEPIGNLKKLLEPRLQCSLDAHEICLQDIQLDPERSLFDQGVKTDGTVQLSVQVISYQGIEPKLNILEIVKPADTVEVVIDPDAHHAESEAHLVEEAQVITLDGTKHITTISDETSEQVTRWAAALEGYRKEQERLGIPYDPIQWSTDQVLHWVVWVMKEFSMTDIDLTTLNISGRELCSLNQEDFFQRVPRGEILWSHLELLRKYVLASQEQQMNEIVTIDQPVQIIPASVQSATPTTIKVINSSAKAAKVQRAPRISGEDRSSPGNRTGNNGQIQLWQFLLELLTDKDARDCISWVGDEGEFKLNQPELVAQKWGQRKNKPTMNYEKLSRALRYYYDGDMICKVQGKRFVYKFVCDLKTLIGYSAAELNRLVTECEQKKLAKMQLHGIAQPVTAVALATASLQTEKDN
The method, boiled down:
as §1

Experiment [4] addresses T4, ERG (Homo sapiens, UniProt P11308 1-479).
T4 sequence: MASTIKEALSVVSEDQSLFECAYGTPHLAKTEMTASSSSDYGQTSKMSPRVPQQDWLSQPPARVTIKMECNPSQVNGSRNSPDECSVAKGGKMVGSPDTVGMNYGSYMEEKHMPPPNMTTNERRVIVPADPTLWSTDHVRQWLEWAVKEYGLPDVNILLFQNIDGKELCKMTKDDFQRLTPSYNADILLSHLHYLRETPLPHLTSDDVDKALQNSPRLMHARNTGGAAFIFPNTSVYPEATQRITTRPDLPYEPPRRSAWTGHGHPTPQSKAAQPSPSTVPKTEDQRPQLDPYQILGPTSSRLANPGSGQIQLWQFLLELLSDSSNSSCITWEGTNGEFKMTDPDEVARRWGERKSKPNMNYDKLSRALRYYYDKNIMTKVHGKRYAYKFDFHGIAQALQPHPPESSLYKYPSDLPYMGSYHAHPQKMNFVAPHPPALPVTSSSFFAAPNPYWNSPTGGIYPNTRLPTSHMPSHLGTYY
Put shortly: as §1

Experiment [5] deals with ELF1 (Homo sapiens, UniProt P32519 1-619). Put shortly:
as §1

In experiment [6] the target is T5, EHF (Homo sapiens, UniProt Q9NZC4 1-300).
T5 sequence: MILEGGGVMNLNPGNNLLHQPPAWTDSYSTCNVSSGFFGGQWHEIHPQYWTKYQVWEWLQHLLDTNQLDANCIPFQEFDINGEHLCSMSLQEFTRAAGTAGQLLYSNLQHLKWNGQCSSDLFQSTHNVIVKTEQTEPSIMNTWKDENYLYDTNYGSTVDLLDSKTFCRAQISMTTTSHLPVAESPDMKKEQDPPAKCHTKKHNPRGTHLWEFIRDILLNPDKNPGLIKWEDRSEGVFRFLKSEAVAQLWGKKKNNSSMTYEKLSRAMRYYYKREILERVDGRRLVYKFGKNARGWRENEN
Put shortly: as §1

Experiment [7] deals with SPI1 (Homo sapiens, UniProt P17947 1-270). The method, boiled down: as §1
Experiment [8] concerns the target SPIB (Homo sapiens, UniProt Q01892 1-262). Put shortly: as §1
The target of experiment [9] is T6, ELK3 (Homo sapiens, UniProt P41970 1-407).
T6 sequence: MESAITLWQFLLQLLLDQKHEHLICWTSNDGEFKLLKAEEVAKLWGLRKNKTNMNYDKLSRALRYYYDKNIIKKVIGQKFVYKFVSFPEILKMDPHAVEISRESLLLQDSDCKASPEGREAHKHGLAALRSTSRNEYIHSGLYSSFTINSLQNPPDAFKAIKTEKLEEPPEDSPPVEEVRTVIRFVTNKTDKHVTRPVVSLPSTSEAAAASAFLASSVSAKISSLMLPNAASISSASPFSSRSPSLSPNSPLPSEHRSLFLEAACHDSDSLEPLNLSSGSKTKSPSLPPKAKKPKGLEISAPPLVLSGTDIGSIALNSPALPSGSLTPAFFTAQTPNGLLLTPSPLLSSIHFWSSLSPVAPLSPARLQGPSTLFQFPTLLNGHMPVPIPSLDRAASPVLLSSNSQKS
Put shortly:
as §1

Experiment [10] has as its target SPI1 (Homo sapiens, UniProt P17947 1-270). Put shortly: as §1
The source holds these as a separate data set.

Chain of SPIB (Q01892 whole entry): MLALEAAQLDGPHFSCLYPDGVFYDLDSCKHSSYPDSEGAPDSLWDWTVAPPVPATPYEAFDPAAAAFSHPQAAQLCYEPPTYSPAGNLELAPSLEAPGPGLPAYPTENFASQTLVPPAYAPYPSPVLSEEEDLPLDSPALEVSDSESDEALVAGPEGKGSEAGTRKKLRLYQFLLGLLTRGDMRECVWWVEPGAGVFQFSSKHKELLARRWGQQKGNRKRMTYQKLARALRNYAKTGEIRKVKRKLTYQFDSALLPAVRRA
Chain of ELF1 (P32519 whole entry): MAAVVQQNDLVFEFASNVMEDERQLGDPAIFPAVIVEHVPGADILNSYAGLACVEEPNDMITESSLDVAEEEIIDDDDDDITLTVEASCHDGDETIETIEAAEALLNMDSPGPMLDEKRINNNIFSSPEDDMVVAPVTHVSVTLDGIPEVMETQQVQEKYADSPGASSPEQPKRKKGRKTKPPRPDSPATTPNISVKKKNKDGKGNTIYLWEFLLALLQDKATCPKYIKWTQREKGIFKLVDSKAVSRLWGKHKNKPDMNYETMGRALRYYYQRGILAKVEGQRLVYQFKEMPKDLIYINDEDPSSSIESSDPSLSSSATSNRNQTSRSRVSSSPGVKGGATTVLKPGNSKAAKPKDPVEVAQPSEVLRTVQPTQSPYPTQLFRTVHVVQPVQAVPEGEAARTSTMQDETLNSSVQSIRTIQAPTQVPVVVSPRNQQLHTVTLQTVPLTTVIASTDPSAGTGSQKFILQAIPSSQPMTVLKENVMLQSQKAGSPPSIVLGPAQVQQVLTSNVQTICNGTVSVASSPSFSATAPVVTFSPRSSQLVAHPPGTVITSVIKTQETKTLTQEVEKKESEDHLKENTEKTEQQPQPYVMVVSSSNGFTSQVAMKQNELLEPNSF

For CTTCCG, the binding signal in experiment [1] is 7.32 fold enrichment (6-mer frequency, TF over GST control); in experiment [2], 8.14 fold enrichment (6-mer frequency, TF over GST control); in [3], 6.76 fold enrichment (6-mer frequency, TF over GST control); in experiment [4], 8.96 fold enrichment (6-mer frequency, TF over GST control); in experiment [5], 7.37 fold enrichment (6-mer frequency, TF over GST control); in [6] it was 7.93 fold enrichment (6-mer frequency, TF over GST control). Further, the binding signal was 9.8 fold enrichment (6-mer frequency, TF over GST control) in [7]; 7.71 fold enrichment (6-mer frequency, TF over GST control) in experiment [8]; 9.13 fold enrichment (6-mer frequency, TF over GST control) in experiment [9].
In the case of AATTAT, the binding signal was 1.24 fold enrichment (6-mer frequency, TF over GST control) in experiment [1]; 1.25 fold enrichment (6-mer frequency, TF over GST control) in [2]; 1.2 fold enrichment (6-mer frequency, TF over GST control) in [3]; 1.26 fold enrichment (6-mer frequency, TF over GST control) in [4]; 1.22 fold enrichment (6-mer frequency, TF over GST control) in experiment [5]; 1.23 fold enrichment (6-mer frequency, TF over GST control) in experiment [6]. For the same sequence, the binding signal was 1.18 fold enrichment (6-mer frequency, TF over GST control) in experiment [10]; 1.23 fold enrichment (6-mer frequency, TF over GST control) in [8]; 1.25 fold enrichment (6-mer frequency, TF over GST control) in [9].
For the sequence GTTTCT, the binding signal was 1.36 fold enrichment (6-mer frequency, TF over GST control) in experiment [1]; 1.17 fold enrichment (6-mer frequency, TF over GST control) in [2]; 1.26 fold enrichment (6-mer frequency, TF over GST control) in [3]; 1.22 fold enrichment (6-mer frequency, TF over GST control) in experiment [4]; 1.29 fold enrichment (6-mer frequency, TF over GST control) in [5]; 1.28 fold enrichment (6-mer frequency, TF over GST control) in [6]. Further, the binding signal is 1.31 fold enrichment (6-mer frequency, TF over GST control) in [10]; 1.25 fold enrichment (6-mer frequency, TF over GST control) in experiment [8]; 1.14 fold enrichment (6-mer frequency, TF over GST control) in [9].
Turning to CTTCCT, the binding signal in [1] was 3.11 fold enrichment (6-mer frequency, TF over GST control); in experiment [2], 2.94 fold enrichment (6-mer frequency, TF over GST control); in [3], 2.95 fold enrichment (6-mer frequency, TF over GST control); in experiment [4], 3.65 fold enrichment (6-mer frequency, TF over GST control); in experiment [5], 3.01 fold enrichment (6-mer frequency, TF over GST control); in [6], 3.28 fold enrichment (6-mer frequency, TF over GST control). The binding signal was 5.09 fold enrichment (6-mer frequency, TF over GST control) in experiment [7]; 3.4 fold enrichment (6-mer frequency, TF over GST control) in experiment [8]; 3.04 fold enrichment (6-mer frequency, TF over GST control) in experiment [9].
With CGCTTC, the binding signal in experiment [1] is 1.94 fold enrichment (6-mer frequency, TF over GST control); in [2], 2.2 fold enrichment (6-mer frequency, TF over GST control); in experiment [3] it was 1.99 fold enrichment (6-mer frequency, TF over GST control); in [4], 2.07 fold enrichment (6-mer frequency, TF over GST control); in [5], 2.04 fold enrichment (6-mer frequency, TF over GST control); in [6] it was 2.16 fold enrichment (6-mer frequency, TF over GST control). In addition, the binding signal in experiment [10] is 2 fold enrichment (6-mer frequency, TF over GST control); in experiment [8] it was 2.05 fold enrichment (6-mer frequency, TF over GST control); in experiment [9] it was 2.29 fold enrichment (6-mer frequency, TF over GST control).
Turning to ATGCGC, the binding signal in experiment [1] was 1.15 fold enrichment (6-mer frequency, TF over GST control); in [2] it was 1.18 fold enrichment (6-mer frequency, TF over GST control); in experiment [3] it was 1.18 fold enrichment (6-mer frequency, TF over GST control); in experiment [4], 1.18 fold enrichment (6-mer frequency, TF over GST control); in experiment [5], 1.1 fold enrichment (6-mer frequency, TF over GST control); in experiment [6] it was 1.17 fold enrichment (6-mer frequency, TF over GST control). In addition, the binding signal in experiment [10] is 1.11 fold enrichment (6-mer frequency, TF over GST control); in experiment [8] it was 1.21 fold enrichment (6-mer frequency, TF over GST control); in experiment [9], 1.08 fold enrichment (6-mer frequency, TF over GST control).
Regarding TACTTT, the binding signal in [1] was 1.32 fold enrichment (6-mer frequency, TF over GST control); in [2], 1.48 fold enrichment (6-mer frequency, TF over GST control); in experiment [3] it was 1.41 fold enrichment (6-mer frequency, TF over GST control); in experiment [4], 1.29 fold enrichment (6-mer frequency, TF over GST control); in [5] it was 1.34 fold enrichment (6-mer frequency, TF over GST control); in experiment [6] it was 1.39 fold enrichment (6-mer frequency, TF over GST control). Besides, the binding signal in experiment [10] is 1.25 fold enrichment (6-mer frequency, TF over GST control); in [8], 1.36 fold enrichment (6-mer frequency, TF over GST control); in experiment [9], 1.11 fold enrichment (6-mer frequency, TF over GST control).
